Data from ChEMBL document CHEMBL3988442, “University of Dundee, Small-Polar-MMV Screening Library” (2021).

Molecular target: Shiga toxin 2 (Escherichia coli O157:H7) (UniProt P09385+P09386)
Assay: E. coli 0.157:H7 Shiga Toxin SOP - stx2 screening assay
Format: functional
Design: scale not given: direction of the effect not stated beside the values
Conditions: 30 µM

SMILES	Percent Effect [%]
CCC1c2ccsc2CCN1C(=O)NCc1ccccn1 (stereo not given)	-4.32
Cc1nc(N2CCCC2)nc2c1CCN(C(=O)CC1CC1)CC2	-20.8
Cc1cc(C)n(CC2CCCN2CC(=O)N(C)Cc2cnn(C)c2)n1 (stereo not given)	21.8
COc1ccc(C(=O)N(C)Cc2cccc(C#N)c2)c(OC)c1OC	30.3
O=C(C1CCC1)N1CCCC1c1nnc2n1CCCCC2 (stereo not given)	-16
CNC(=O)N1C[C@H]2C[C@H](C(=O)Nc3ccccc3)[C@@H](C1)O2	6.82
CN(C)C(=O)N1Cc2nnn(C)c2C(COCC2CC2)C1 (stereo not given)	-35.2
Cc1ccccc1CN1CCN(Cc2nccn2C)CC1	13.3
O=C(Nc1nccs1)N(CCO)Cc1ccsc1	-3.95
COc1ccc2c(c1)C1(CCN(Cc3ccoc3)CC1)N(C)CC2	-9.8
Cc1noc([C@@H]2C[C@H]3OCC[C@H]3N(S(=O)(=O)c3cccnc3)C2)n1	-21.9
CCN1CCC2(CC1)CC(NC(=O)N(C)C)c1cc(C)ccc12 (stereo not given)	-28.6
COC(=O)c1ccc(S(=O)(=O)NCc2cccnc2N(C)C)cc1	12
Cc1cc(NCc2cc3n(n2)CCCN(C(=O)N(C)C)C3)ncn1	-3.81
CNC(=O)C1Cn2ccnc2C2(CCN(Cc3cccnc3)CC2)O1 (stereo not given)	3.87
Cc1cnc(CN(C)C2CCN(CC(=O)Nc3nncs3)C2)o1 (stereo not given)	-13.8
Cc1nccnc1N1CC[C@@H](NC(=O)c2cnccn2)[C@H](O)C1	-24.4
O=C(CCc1cscn1)N1CCCC(c2ccn[nH]2)C1 (stereo not given)	5.88
Cc1ccn(CCC(=O)N2CCOC(c3nc(-c4cccs4)no3)C2)n1 (stereo not given)	37.2
CN(CCNC(=O)NCc1ccncc1)C1CCCC1	8.07

SMILES	Percent Effect [%]
O=C(CN1CCCC(c2ccc(C(=O)O)cc2)C1)NC1CC1 (stereo not given)	6.8
CNc1nc(CNC(=O)Nc2ccccc2-c2noc(C)n2)cs1	13.1
COCc1nc(C(=O)NS(=O)(=O)c2ccc(C)cc2C)cs1	-0.5
Cc1ccc(-c2cc(CNC(=O)N3CCC(CO)CC3)on2)cc1	16.1
CCS(=O)(=O)c1ncc(CN(C)Cc2ccccn2)n1CCOC	6.2
COCc1ccccc1NC(=O)[C@@H]1CCCN1C(=O)c1ccco1	-2.06
Cc1nnc(N2CC[C@H](OCC3CC3)[C@@H](Cc3ccccc3)C2)s1	-15.5
COc1c(CNCc2ccnc(N3CCCC3)c2)c(C)nn1C	-55.3
Cc1c(Br)cccc1C(=O)NC(C)CN1CCCC1=O (stereo not given)	1.67
COCCO[C@H]1CCN(C(=O)c2ccc[nH]2)[C@H]1Cc1ccncc1	-2.78
O=c1cc2c(nn1CN1CCN(c3cccc(Cl)c3)CC1)CCC2	-4.9
CCc1nc2ccccc2c(=O)n1CC1(O)CCN(S(C)(=O)=O)CC1	-2.21
Cn1ccc2c(C(=O)N3CCC(C(N)=O)CC3)cccc21	-43.9
Cc1nc(C)c(C(=O)NCCNc2ncccc2C#N)s1	-20.6
COc1ccc(C2C3=C(COC3=O)Nc3[nH]nc(C)c32)cc1OC (stereo not given)	-21.4
Cn1cc(C(=O)NC[C@@H]2OC[C@H]3CN(S(C)(=O)=O)CC[C@H]32)cn1	-26.8
CCc1cccc(N2CCC(NC(=O)c3cc[nH]n3)CC2)c1	18.9
CC(C)c1ccc(C(O)Cn2c(=O)c(C#N)cn(C3CC3)c2=O)cc1 (stereo not given)	14.3
CC(C)(C)c1noc(CN2CCN(C(=O)c3cccs3)CC2)n1	6.49
CS(=O)(=O)c1cccc(C(N)c2ccc(F)c(F)c2)c1 (stereo not given)	-2.5
